This is an account of results in PubChem BioAssay AID588855 (National Center for Advancing Translational Sciences (NCATS), 2011).

The whole screen tested about 410,000 compounds, of which about 5,000 (1.2%) were called active. Roughly 13% stayed inconclusive and do not appear here. The call rests on the fitted dose curve; in most records, active means well fitted inhibition curve with a large enough effect; inconclusive means small, poorly fitted or top-dose-only effect; inactive means no such curve, though single readings can be large or run the other way. Shown is part of a subset that was picked to be rich in actives. Entries that show only a call come without a potency.
Potency means the concentration at half of the fitted maximal effect.

This test in a line: qHTS for Inhibitors of TGF-b. Further: nearly all actives have a fitted effect of over 65% in size. Particulars: HepG2 CAGA-GFP TGF-b/SMAD3 reporter, GFP fluorescence, 18 h, TGF-beta stimulated, 500 pg/mL final; series mostly up to 46.1 µM. The essentials:
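TGF-beta reporter screen: HEPG2 CAGA-GFP, 1% FBS, 500 pg/mL TGF-beta final, 18 h; per-cell GFP summed per well; curves fitted and categorized by class.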
As for `O=C(NCCCN1CCN(c2cccc(Cl)c2)CC1)c1nnc(Cc2ccc(F)cc2Cl)o1`, the Potency is 10 µM (active).

`Cc1csc(NC(=S)Nc2cccc(Cl)c2)n1`: the Potency is 8.91 µM (active).

Regarding `COc1ccc(Cl)cc1NC(=O)C(C)Sc1nc2c(c(=O)[nH]1)CCCC2` (stereo not drawn), the Potency result was “inactive”.

As for `COc1ccc(/C=C/C(=O)Nc2ccc(C)cc2)cc1S(=O)(=O)N1CCOCC1`, the Potency entry is “inactive”.

`O=C1COc2ccc(-c3csc(-c4ccc(Cl)cc4)n3)cc2N1`: the Potency result was “inactive”.

Regarding `COc1ccc(SCc2cc(=O)c3ccc(C)c(C)c3[nH]2)cc1`, the Potency entry was “inactive”.

With `O=S(=O)(Nc1ccccc1Cl)c1cccc2nsnc12`, the Potency entry was “inactive”.

With `CC1CCCCC1NC(=O)/C(C#N)=C/C=C/c1ccccc1[N+](=O)[O-]` (stereo not drawn), the Potency was 20 µM (active).

For the compound `Cc1cccc(NC(=O)CCn2c(=O)oc3ccccc32)c1`, the Potency result is “inactive”.

For `Cn1c(=O)c2sccc2n2c(CCC(=O)NCc3ccccc3Cl)nnc12`, the Potency result was “inactive”.

In the case of `CCn1cc(C(=O)N2CCN(c3cc(Cl)ccc3C)CC2)c(=O)c2cc(S(=O)(=O)N3CCCC3)ccc21`, the Potency entry was “inactive”.

With `O=C(O)c1ccc2c(c1)N(Cc1ccc(F)cc1)C(=O)c1ccccc1S2=O` (stereo not drawn), the Potency entry is “inactive”.

Take `CCc1ccc(NC(=O)CSc2nc3c([nH]c4ccccc43)c(=O)n2-c2cccc(OC)c2)cc1`: the Potency result is “inactive”.

Take `Cc1nn(C(C)C(=O)Nc2ccc(C(C)C)cc2)c(=O)c2c1sc1ccccc12` (stereo not drawn): the Potency entry is “inactive”.

Consider `Cc1cccc(NC(=S)NCCN(C2CCCCC2)C2CCCC2)c1`, for which the Potency is 17.8 µM (active).

Turning to `O=C1NC[C@@H](Cc2ccc(O)cc2)N(CCc2cccc(F)c2)C1=O`, the Potency result was “inactive”.

Regarding `CC1CCc2c(nc3ncnn3c2Nc2ccc(OC(F)(F)F)cc2)C1` (stereo not drawn), the Potency is 15.8 µM (active).

Regarding `COc1cccc(CNC(=O)c2cc(=O)[nH]c3ccc(S(=O)(=O)N4CCCCC4)cc23)c1`, the Potency result was “inactive”.

`Cc1ccc(C=O)cc1Cl`: the Potency entry was “inactive”.

As to `O=[N+]([O-])c1ccccc1SNc1ccccn1`, the Potency result is “inactive”.

As for `Cc1ccc(C(=O)/C=C/Nc2ccc(S(=O)(=O)Nc3onc(C)c3C)cc2)cc1`, the Potency entry is “inactive”.

Take `CCOC(=O)c1c(C)oc2cc(Sc3ccccc3)c(O)c(O)c12`: the Potency is 10 µM (active).

As to `CCOC(=O)c1c(NC(=O)/C(C#N)=C/c2ccccc2)sc2c1CCC2`, the Potency entry is “inactive”.

For `CN(C)C(=O)c1cccc(-c2cnc3c(NC=O)cc(-c4ccc(C(=O)N5CCOCC5)cc4)cn23)c1`, the Potency entry is “inactive”.

Take `CCOc1ccccc1NC(=O)CCn1cnnn1`: the Potency result is “inactive”.

As to `O=c1[nH]c(CCl)nc2cc(-c3ccc(Cl)cc3)sc12`, the Potency is 5.01 µM (active).

Take `COc1cncc(-c2cnc3sc(NCCc4ccccn4)nn23)c1`: the Potency was 7.94 µM (active).

With `Cc1ccc(NC(=O)CCNC(=O)c2ccc([N+](=O)[O-])cc2)cc1S(=O)(=O)N1CCOCC1`, the Potency result was “inactive”.

Regarding `Cc1c(C=O)c2ccccc2n1CCOc1ccccc1`, the Potency result was “inactive”.

In the case of `COc1cc(OC)c(OC)cc1/C=C1\C=Cc2ccccc21`, the Potency result was “inactive”.

Take `COc1cc(OC)c(NC(=O)c2cnc(N3CCCC3)nc2C)cc1Cl`: the Potency entry was “inactive”.

In the case of `Cc1ccc(S(=O)(=O)N(CC(=O)Nc2ccc(Cl)cc2Cl)c2ccccc2C)cc1`, the Potency entry was “inactive”.

As for `N/C(=N\S(=O)(=O)c1cc(C(F)(F)F)cc(C(F)(F)F)c1)c1cccs1`, the Potency is 12.6 µM (active).
